This note sets out measurements from PubChem BioAssay (NCATS).

Records with an inconclusive call do not appear. Where a call stands in place of a potency, no number is given. Calls of active or inactive are those of the source. The call rests on the fitted dose curve; in most records, active means well fitted inhibition curve with a large enough effect; inconclusive means small, poorly fitted or top-dose-only effect; inactive means no such curve, though single readings can be large or run the other way.
Potency means the concentration at half of the fitted maximal effect.

The nature of this experiment: Primary qHTS for inhibitors of nuclear receptor binding SET domain protein 2 (NSD2) in an RCH-ACV wild type WT cells (2C) (AID 1645877). Further: nearly all actives have a fitted effect of over 70% in size. The conditions noted are these: RCH-ACV (leukaemia line) NSD2 WT (2C) viability, CellTiter-Glo, 72 h; series mostly up to 44.9 µM. A general note: qHTS replaces the single test concentration by a dilution series.
Consider `O=C(O)C(=O)Nc1cccc(-c2nn[nH]n2)c1`, for which the Potency entry was “inactive”.
For the molecule `COc1ccc2cc(C=O)ccc2c1`, the Potency entry is “inactive”.
As to `CCCCC(CC)CNC(=O)CC(C)OC(=O)CCC(=O)O` (centres undefined), the Potency result was “inactive”.
To `CNC(=O)c1c(I)c(NC(C)=O)c(I)c(C(=O)O)c1I` belongs “inactive”; to `CCCCCCCCCCCCCCCC[N+](C)(C)Cc1ccccc1`, 0.668 µM (active).
To `C[C@@H]1C[C@H]2[C@@H]3CCC4=CC(=O)C=C[C@]4(C)[C@@]3(F)[C@@H](O)C[C@]2(C)[C@@]1(O)C(=O)COC(=O)c1ccncc1` belongs “inactive”; to `O=C(O)[C@H](O)[C@@H](O)[C@H](O[C@@H]1O[C@H](CO)[C@H](O)[C@H](O)[C@H]1O)[C@H](O)CO`, “inactive”.
Under `N#CC1(c2ccc(F)cc2)CCC(=O)CC1` stands “inactive”; under `CCCC(=O)O[C@]1(C(=O)CC)CC[C@H]2[C@@H]3CCC4=CC(=O)CC[C@]4(C)[C@H]3[C@@H](O)C[C@@]21C`, “inactive”.
`O=C1NC(c2ccccc2)(c2ccccc2)C(=O)N1COP(=O)(O)O`: the Potency entry is “inactive”.
`Cc1ccc2ccc(Cl)cc2n1`: the Potency entry was “inactive”.
To `Brc1ccc([C@H]2CN3CCSC3=N2)cc1` belongs “inactive”; to `O=[N+]([O-])c1nccn1CO[C@@H](CO)[C@H](O)CO`, “inactive”; to `CC(C)NC(=O)c1ccc(C=O)cc1`, “inactive”.
For `CCCCCOc1ccccc1/C(=C\SC)n1ccnc1`, the Potency was 13.3 µM (active).
To `COCCc1ccccn1` belongs “inactive”.
Take `CCN1CCN(c2cc(-c3ccc(F)cc3)c3c(n2)CCCCCC3)CC1`: the Potency entry was “inactive”.
To `CN(C)C(=O)CNC(=O)Cc1ccccc1` belongs “inactive”; to `Nc1c(I)cc(I)c(C(=O)N(CCC(=O)O)c2ccccc2)c1I`, “inactive”.
